From article PMC5913336, “True equilibrium measurement of transcription factor-DNA binding affinities using automated polarization microscopy” come the findings set out here.

The first assay has as its target T1, Slp1-FL (Drosophila melanogaster, UniProt P32030).
T1 sequence: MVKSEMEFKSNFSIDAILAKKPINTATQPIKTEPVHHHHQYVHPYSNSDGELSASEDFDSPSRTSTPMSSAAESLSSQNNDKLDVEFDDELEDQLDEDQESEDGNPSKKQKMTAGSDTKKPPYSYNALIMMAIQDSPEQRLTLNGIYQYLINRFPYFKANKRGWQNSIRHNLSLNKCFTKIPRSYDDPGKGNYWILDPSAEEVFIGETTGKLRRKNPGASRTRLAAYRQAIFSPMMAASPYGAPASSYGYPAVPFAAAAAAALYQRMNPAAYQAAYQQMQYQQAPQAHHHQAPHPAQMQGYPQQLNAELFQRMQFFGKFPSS
Kind of assay: FP; 33 mM phosphate pH 7.0, 90 mM NaCl, 0.01% Tween 20, 0.1 mM DTT, 0.5% agarose; room temperature. The settings on record: tags: N-GST (pGEX-6P-1, kept); dsDNA, one strand shown.
With CCGTGTTTACACTTA, the binding signal is 1.25 Kd / Kd of best base at the position.

ACGTGTTTAGACTTA: the binding signal was 19.7 Kd / Kd of best base at the position. Same read-out and setting: for ACGTGTTTACACTTG the value was 1.73 Kd / Kd of best base at the position; for ACGTCTTTACACTTA, 68.8 Kd / Kd of best base at the position.

The target in a further assay is T2, Gt (Drosophila melanogaster, UniProt P39572 369-448).
T2 sequence: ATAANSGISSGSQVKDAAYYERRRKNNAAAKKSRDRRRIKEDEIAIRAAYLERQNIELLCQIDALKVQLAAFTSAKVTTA
The description is as above. As to conditions: tags: N-GST (pGEX-6P-1, kept); chain copies: 2; dsDNA, one strand shown.
For the sequence ATTACGTAACC, the Kd (usually the concentration at which binding is half-saturated) is around 0.9 nM. For the sequence ATTACGTAAAC, the binding signal is 10.5 Kd / Kd of best base at the position. Regarding ATTACGGAACC, the binding signal is 460 Kd / Kd of best base at the position.

On to ATTACGTAACA, for which the binding signal was 2.19 Kd / Kd of best base at the position. With ATTATGTAACC, the binding signal is 3.81 Kd / Kd of best base at the position. The same measure, in the same setting: for ATTAAGTAACC the value was 133 Kd / Kd of best base at the position. Still for that read-out and setting: the result for GTTACGTAACC reads 1.09 Kd / Kd of best base at the position; that for ATTACGAAACC, 316 Kd / Kd of best base at the position. On to ATTACGTAACG, for which the binding signal is 3.4 Kd / Kd of best base at the position. On to ATTACGTAAGC, for which the binding signal was 3.37 Kd / Kd of best base at the position. As to ATTACGTTACC, the binding signal was 518 Kd / Kd of best base at the position.

With ATTTCGTAACC, the binding signal was 177 Kd / Kd of best base at the position. On the same count and under the same terms, for ATTACGTAATC the value was 1.58 Kd / Kd of best base at the position; for ATAACGTAACC, 174 Kd / Kd of best base at the position. On to ATTCCGTAACC, for which the binding signal was 1830 Kd / Kd of best base at the position. For CTTACGTAACC, the binding signal was 2.33 Kd / Kd of best base at the position. For ATTACATAACC, the binding signal was 3.03 Kd / Kd of best base at the position. The same measure, in the same setting: the result for ATTACGTAACT reads 4.28 Kd / Kd of best base at the position; that for ACTACGTAACC, 121 Kd / Kd of best base at the position; that for ATTACGTATCC, 549 Kd / Kd of best base at the position. As to ATTACGTAGCC, the binding signal is 1020 Kd / Kd of best base at the position. The same measure, in the same setting: for ATGACGTAACC the value was 3.59 Kd / Kd of best base at the position; for ATTACCTAACC, 45.8 Kd / Kd of best base at the position; for ATTACGTACCC, 1620 Kd / Kd of best base at the position. On the same count and under the same terms, the result for ATTGCGTAACC reads 3.54 Kd / Kd of best base at the position; that for ATCACGTAACC, 40.1 Kd / Kd of best base at the position. With ATTACGTCACC, the binding signal is 5.02 Kd / Kd of best base at the position. Turning to ATTAGGTAACC, the binding signal is 56.6 Kd / Kd of best base at the position. Same read-out and setting: for AATACGTAACC the value was 113 Kd / Kd of best base at the position. Still for that read-out and setting: for ATTACGCAACC the value was 4.03 Kd / Kd of best base at the position. Same read-out and setting: the result for TTTACGTAACC reads 6.92 Kd / Kd of best base at the position. Take ATTACTTAACC: the binding signal was 567 Kd / Kd of best base at the position.

For AGTACGTAACC, the binding signal was 155 Kd / Kd of best base at the position.

Turning to ATTACGTGACC, the binding signal is 18.9 Kd / Kd of best base at the position.
